# Experimental data taken from PubChem BioAssay AID1159580 (chemical genetic matrix, 2015).
# In all, about 5,500 compounds went through this assay and about 2,000 (36%) were called active. Roughly 18% stayed inconclusive and do not appear here. Some of the results follow. Values without a mark were called inactive. No stated cut-off is given here; in the data, active means normalized growth mostly below about 0.91 (no sharp cut-off); inconclusive means no clear call, values can overlap the other calls; inactive means mostly above about 0.92.
# Experiment: chemical genetic growth profiling, strain panel (AID 1159580);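 further: tested at 20 µM; growth read once vehicle control cultures reached saturation at 30 °C; 1 = growth at the plate median or of vehicle wells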
# Settings: S. cerevisiae deletion strains, growth OD
# [1] = locus YAR019C, strain CDC15, stronger effect = lower value
# [2] = locus YBL105C, strain PKC1, stronger effect = lower value
# [3] = locus YBR135W, strain CKS1, stronger effect = lower value
# [4] = locus YBR136W, strain MEC1, stronger effect = lower value
# [5] = locus YBR160W, strain CDC28, stronger effect = lower value
# [6] = locus YDL017W, strain CDC7, stronger effect = lower value
# [7] = locus YDL028C, strain MPS1, stronger effect = lower value
# [8] = locus YDL101C, strain DUN1, stronger effect = lower value
# [9] = locus YDL108W, strain KIN28, stronger effect = lower value
# [10] = locus YDL132W, strain cdc53, stronger effect = lower value
# [11] = locus YDL214C, strain PRR2, stronger effect = lower value
# [12] = locus YDR052C, strain DBF4, stronger effect = lower value
# [13] = locus YDR054C, strain cdc34, stronger effect = lower value
# [14] = locus YDR226W, strain ADK1, stronger effect = lower value
# [15] = locus YDR477W, strain SNF1, stronger effect = lower value
# [16] = locus YER123W, strain YCK3, stronger effect = lower value
# [17] = locus YER133W, strain GLC7, stronger effect = lower value
# [18] = locus YFL009W, strain cdc4, stronger effect = lower value
# [19] = locus YFL029C, strain CAK1, stronger effect = lower value
# [20] = locus YFR003C, strain YPI1, stronger effect = lower value
# [21] = locus YFR019W, strain FAB1, stronger effect = lower value
# [22] = locus YFR028C, strain CDC14, stronger effect = lower value
# [23] = locus YGR040W, strain KSS1, stronger effect = lower value
# [24] = locus YGR052W, strain FMP48, stronger effect = lower value
# [25] = locus YGR092W, strain DBF2, stronger effect = lower value
# [26] = locus YHR030C, strain SLT2, stronger effect = lower value
# [27] = locus YHR079C, strain IRE1, stronger effect = lower value
# [28] = locus YHR082C, strain KSP1, stronger effect = lower value
# [29] = locus YHR205W, strain SCH9, stronger effect = lower value
# [30] = locus YIL147C, strain SLN1, stronger effect = lower value
# [31] = locus YJL095W, strain BCK1, stronger effect = lower value
# [32] = locus YJL157C, strain FAR1, stronger effect = lower value
# [33] = locus YJR016C, strain ILV3, stronger effect = lower value
# [34] = locus YJR066W, strain TOR1 (second series), stronger effect = lower value
# [35] = locus YJR066W, strain TOR1, stronger effect = lower value
# [36] = locus YKL048C, strain ELM1, stronger effect = lower value
# [37] = locus YKL067W, strain YNK1, stronger effect = lower value
# [38] = locus YKL101W, strain HSL1, stronger effect = lower value
# [39] = locus YKL193C, strain SDS22, stronger effect = lower value
# [40] = locus YKL203C, strain TOR2, stronger effect = lower value
# [41] = locus YLR113W, strain HOG1, stronger effect = lower value
# [42] = locus YLR133W, strain CKI1, stronger effect = lower value
# [43] = locus YLR403W, strain SFP1, stronger effect = lower value
# [44] = locus YML070W, strain DAK1, stronger effect = lower value
# [45] = locus YMR001C, strain CDC5, stronger effect = lower value
# [46] = locus YMR205C, strain PFK2 (second series), stronger effect = lower value
# [47] = locus YMR277W, strain FCP1, stronger effect = lower value
# [48] = locus YNL006W, strain LST8, stronger effect = lower value
# [49] = locus YNL020C, strain ARK1, stronger effect = lower value
# [50] = locus YNL161W, strain CBK1, stronger effect = lower value
# [51] = locus YNL183C, strain NPR1, stronger effect = lower value
# [52] = locus YNL207W, strain RIO2, stronger effect = lower value
# [53] = locus YNL222W, strain SSU72, stronger effect = lower value
# [54] = locus YNL307C, strain MCK1 (second series), stronger effect = lower value
# [55] = locus YOL078W, strain AVO1, stronger effect = lower value
# [56] = locus YOL136C, strain PFK27, stronger effect = lower value
# [57] = locus YOR061W, strain CKA2, stronger effect = lower value
# [58] = locus YOR119C, strain RIO1, stronger effect = lower value
# [59] = locus YOR231W, strain MKK1, stronger effect = lower value
# [60] = locus YOR329C, strain SCD5, stronger effect = lower value
# [61] = locus YPL031C, strain PHO85, stronger effect = lower value
# [62] = locus YPL153C, strain RAD53, stronger effect = lower value
# [63] = locus YPL204W, strain HRR25, stronger effect = lower value
# [64] = locus YPL209C, strain IPL1, stronger effect = lower value
# [65] = locus YPL256C, strain CLN2, stronger effect = lower value
# [66] = locus YPR025C, strain CCL1, stronger effect = lower value
# [67] = locus YPR106W, strain ISR1, stronger effect = lower value
# [68] = locus YPR111W, strain DBF20, stronger effect = lower value
# [69] = strain NNK1, stronger effect = lower value
# [70] = strain TSCII, stronger effect = lower value
# [71] = locus YJL128C, strain PBS2, stronger effect = lower value
structure (smiles),measurement,setting,value
Oc1c(Br)cc(Br)cc1/C=N\n1cnnc1,normalized growth,[1],0.938
same,normalized growth,[2],0.942
same,normalized growth,[3],0.943
same,normalized growth,[4],0.943
same,normalized growth,[5],0.958
same,normalized growth,[6],0.943
same,normalized growth,[7],0.941
same,normalized growth,[8],0.915
same,normalized growth,[9],0.945
same,normalized growth,[10],0.947
same,normalized growth,[11],0.588 (active)
same,normalized growth,[12],0.947
same,normalized growth,[13],0.933
same,normalized growth,[14],0.947
same,normalized growth,[15],0.308 (active)
same,normalized growth,[16],0.452 (active)
same,normalized growth,[17],0.483 (active)
same,normalized growth,[18],0.954
same,normalized growth,[19],0.949
same,normalized growth,[20],0.945
same,normalized growth,[21],0.791
same,normalized growth,[22],0.958
same,normalized growth,[23],0.391 (active)
same,normalized growth,[24],0.323 (active)
same,normalized growth,[25],0.116 (active)
same,normalized growth,[26],0.307 (active)
same,normalized growth,[27],0.246 (active)
same,normalized growth,[28],0.32 (active)
same,normalized growth,[29],0.0783 (active)
same,normalized growth,[30],0.907
same,normalized growth,[31],0.26 (active)
same,normalized growth,[32],0.412 (active)
same,normalized growth,[33],0.951
same,normalized growth,[34],0.728
same,normalized growth,[35],0.287 (active)
same,normalized growth,[36],0.289 (active)
same,normalized growth,[37],0.503 (active)
same,normalized growth,[38],0.225 (active)
same,normalized growth,[39],0.943
same,normalized growth,[40],0.244 (active)
same,normalized growth,[41],0.369 (active)
same,normalized growth,[42],0.305 (active)
same,normalized growth,[43],0.122 (active)
same,normalized growth,[44],0.606 (active)
same,normalized growth,[45],0.903
same,normalized growth,[46],0.355 (active)
same,normalized growth,[47],0.931
same,normalized growth,[48],0.927
same,normalized growth,[49],0.259 (active)
same,normalized growth,[50],0.944
same,normalized growth,[51],0.354 (active)
same,normalized growth,[52],0.942
same,normalized growth,[53],0.944
same,normalized growth,[54],0.138 (active)
same,normalized growth,[55],0.926
same,normalized growth,[56],0.517 (active)
same,normalized growth,[57],0.15 (active)
same,normalized growth,[58],0.237 (active)
same,normalized growth,[59],0.316 (active)
same,normalized growth,[60],0.934
same,normalized growth,[61],0.303 (active)
same,normalized growth,[62],0.416 (active)
same,normalized growth,[63],0.348 (active)
same,normalized growth,[64],0.95
same,normalized growth,[65],0.462 (active)
same,normalized growth,[66],0.946
same,normalized growth,[67],0.918
same,normalized growth,[68],0.918
same,normalized growth,[69],0.289 (active)
same,normalized growth,[70],0.938
Oc1c(Cl)cc(Cl)cc1C=Nc1ccc(Sc2ccccc2)nc1Sc1ccccc1,normalized growth,[1],0.938
same,normalized growth,[2],0.958
same,normalized growth,[3],0.954
same,normalized growth,[4],0.954
same,normalized growth,[5],0.954
same,normalized growth,[6],0.956
same,normalized growth,[7],0.922
same,normalized growth,[8],0.97
same,normalized growth,[9],0.945
same,normalized growth,[10],0.95
same,normalized growth,[11],0.675 (active)
same,normalized growth,[12],0.968
same,normalized growth,[13],0.95
same,normalized growth,[14],0.956
same,normalized growth,[15],0.6 (active)
same,normalized growth,[16],0.7
same,normalized growth,[17],0.635 (active)
same,normalized growth,[18],0.945
same,normalized growth,[19],0.943
same,normalized growth,[20],0.955
same,normalized growth,[21],0.916
same,normalized growth,[22],0.942
same,normalized growth,[23],0.684 (active)
same,normalized growth,[24],0.616
same,normalized growth,[25],0.217 (active)
same,normalized growth,[26],0.322 (active)
same,normalized growth,[27],0.472 (active)
same,normalized growth,[28],0.599 (active)
same,normalized growth,[29],0.462 (active)
same,normalized growth,[30],0.939
same,normalized growth,[31],0.414 (active)
same,normalized growth,[71],0.913
same,normalized growth,[32],0.56 (active)
same,normalized growth,[33],0.961
same,normalized growth,[34],0.771
same,normalized growth,[35],0.482 (active)
same,normalized growth,[36],0.734 (active)
same,normalized growth,[37],0.584 (active)
same,normalized growth,[38],0.674 (active)
same,normalized growth,[39],0.945
same,normalized growth,[40],0.748
same,normalized growth,[41],0.667 (active)
same,normalized growth,[42],0.585 (active)
same,normalized growth,[43],0.49 (active)
same,normalized growth,[44],0.727
same,normalized growth,[45],0.943
same,normalized growth,[46],0.59 (active)
same,normalized growth,[47],0.929
same,normalized growth,[48],0.942
same,normalized growth,[49],0.566 (active)
same,normalized growth,[50],0.957
same,normalized growth,[51],0.606
same,normalized growth,[52],0.962
same,normalized growth,[53],0.938
same,normalized growth,[54],0.517 (active)
same,normalized growth,[55],0.955
same,normalized growth,[56],0.693
same,normalized growth,[57],0.392 (active)
same,normalized growth,[58],0.652 (active)
same,normalized growth,[59],0.509 (active)
same,normalized growth,[60],0.948
same,normalized growth,[61],0.598 (active)
same,normalized growth,[62],0.535 (active)
same,normalized growth,[63],0.577 (active)
same,normalized growth,[64],0.951
same,normalized growth,[65],0.619 (active)
same,normalized growth,[66],0.95
same,normalized growth,[67],0.956
same,normalized growth,[68],0.941
same,normalized growth,[69],0.965
same,normalized growth,[70],0.95
Oc1c(Br)cc(Br)cc1C=Nc1ccc(Sc2ccccc2)nc1Sc1ccccc1,normalized growth,[1],0.92
same,normalized growth,[2],0.945
same,normalized growth,[3],0.926
same,normalized growth,[4],0.945
same,normalized growth,[5],0.936
same,normalized growth,[6],0.948
same,normalized growth,[7],0.917
same,normalized growth,[8],0.969
same,normalized growth,[9],0.926
same,normalized growth,[10],0.931
same,normalized growth,[11],0.331 (active)
same,normalized growth,[12],0.955
same,normalized growth,[13],0.927
same,normalized growth,[14],0.932
same,normalized growth,[15],0.311 (active)
same,normalized growth,[16],0.364 (active)
same,normalized growth,[17],0.285 (active)
same,normalized growth,[18],0.927
same,normalized growth,[19],0.937
same,normalized growth,[20],0.94
same,normalized growth,[22],0.924
same,normalized growth,[23],0.351 (active)
same,normalized growth,[24],0.196 (active)
same,normalized growth,[25],0.155 (active)
same,normalized growth,[26],0.103 (active)
same,normalized growth,[27],0.151 (active)
same,normalized growth,[28],0.155 (active)
same,normalized growth,[29],0.0625 (active)
same,normalized growth,[30],0.931
same,normalized growth,[31],0.14 (active)
same,normalized growth,[71],0.904
same,normalized growth,[32],0.208 (active)
same,normalized growth,[33],0.953
same,normalized growth,[34],0.591 (active)
same,normalized growth,[35],0.162 (active)
same,normalized growth,[36],0.483 (active)
same,normalized growth,[37],0.24 (active)
same,normalized growth,[38],0.353 (active)
same,normalized growth,[39],0.93
same,normalized growth,[40],0.388 (active)
same,normalized growth,[41],0.383 (active)
same,normalized growth,[42],0.226 (active)
same,normalized growth,[43],0.134 (active)
same,normalized growth,[44],0.406 (active)
same,normalized growth,[45],0.922
same,normalized growth,[46],0.248 (active)
same,normalized growth,[47],0.904
same,normalized growth,[48],0.941
same,normalized growth,[49],0.174 (active)
same,normalized growth,[50],0.945
same,normalized growth,[51],0.236 (active)
same,normalized growth,[52],0.953
same,normalized growth,[53],0.915
same,normalized growth,[54],0.222 (active)
same,normalized growth,[55],0.928
same,normalized growth,[56],0.43 (active)
same,normalized growth,[57],0.142 (active)
same,normalized growth,[58],0.313 (active)
same,normalized growth,[59],0.196 (active)
same,normalized growth,[60],0.951
same,normalized growth,[61],0.29 (active)
same,normalized growth,[62],0.249 (active)
same,normalized growth,[63],0.311 (active)
same,normalized growth,[64],0.949
same,normalized growth,[65],0.314 (active)
same,normalized growth,[66],0.935
same,normalized growth,[67],0.945
same,normalized growth,[68],0.915
same,normalized growth,[69],0.945
same,normalized growth,[70],0.928
